The full list was thinned out, with hits kept by preference.
ST2 inh: inhibitors of human ST2 (IL1RL1) binding to IL-33; AlphaLISA ST2-Fc/biotin-IL-33 interaction, 1 h; AID 1259354; hit rate 2.3% among 78,000; Q01638; inhibition, % for hits at 17 µM; in the data active = inhibition above about 30%
Target sequence (Q01638 whole entry, looked up): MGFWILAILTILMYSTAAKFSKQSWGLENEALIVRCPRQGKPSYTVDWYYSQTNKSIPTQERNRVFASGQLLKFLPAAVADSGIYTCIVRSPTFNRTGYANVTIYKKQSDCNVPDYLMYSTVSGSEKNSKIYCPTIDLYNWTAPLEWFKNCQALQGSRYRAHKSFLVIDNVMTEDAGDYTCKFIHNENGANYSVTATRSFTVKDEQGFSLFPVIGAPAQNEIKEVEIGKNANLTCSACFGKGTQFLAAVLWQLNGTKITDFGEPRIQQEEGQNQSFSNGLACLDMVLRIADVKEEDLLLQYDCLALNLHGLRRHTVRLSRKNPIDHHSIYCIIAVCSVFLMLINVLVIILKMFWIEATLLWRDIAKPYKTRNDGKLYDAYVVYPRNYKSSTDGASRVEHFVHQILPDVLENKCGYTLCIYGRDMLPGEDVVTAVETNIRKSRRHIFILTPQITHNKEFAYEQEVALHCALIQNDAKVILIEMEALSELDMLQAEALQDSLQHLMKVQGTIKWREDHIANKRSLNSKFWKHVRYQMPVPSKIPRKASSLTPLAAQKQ
* marks the source's active call; other numbers are inactive results; i = inactive.

SMILES | ST2 inh
CN(C)c1ccc(/C=C2/C(=O)c3ccc(C(=O)O)cc3C2=O)cc1 | i
Cc1nc2ccc3nc(NC(=O)c4ccccc4Cl)sc3c2s1 | i
Cc1ccc2[nH]c3c(c2c1)CCCC3=O | i
O=C(Nc1ccccc1C(=O)O)c1ccccc1 | 33%*
CC1=NN(c2ccc(F)cc2)C(=O)/C1=C/c1ccc(N(C)C)cc1 | i
Cc1noc(C)c1NC(=O)N1CCOC(c2ccc(Cl)c(Cl)c2)C1 (stereo not given) | i
O=C1CCCN2N=C(SCC(=O)c3ccc(Cl)cc3)SC2=N1 | i
COc1ccccc1/C=C1\C(=O)N(c2ccc(Cl)c(Cl)c2)N=C1C | i
COc1ccc(C(=O)ON=C2C(C)=CC(=O)C=C2C)cc1 | 52%*
COc1ccc(-c2ncc(CN3CCCC(Nc4ccc(F)cc4)C3)cn2)cc1 (stereo not given) | i
CN1C[C@@H](NC(=O)NC2CCCCC2)C[C@H]1c1nc(-c2ccccc2)no1 | 82%*
COc1ccc(Oc2nc3c(c(=O)n(C)c(=O)n3C)n2Cc2ccc(Cl)cc2)cc1 | i
CCC(NC(=O)C1=NNC(=O)CC1)c1ncccc1C (stereo not given) | i
COc1ccc(C(=O)N(c2ccc(Br)cc2)C2C=CS(=O)(=O)C2)cc1 (stereo not given) | i
CC1=NN(c2ccccc2)C(=O)/C1=C\c1ccccc1OCc1ccccc1 | 40%*
O=[N+]([O-])c1ccc(NS(=O)(=O)c2ccc(Br)cc2)cc1 | i
Nc1ccc(N)c2c1C(=O)c1c(N)ccc(N)c1C2=O | 94%*
COc1ccccc1N1CCN(C(=O)c2cc(OC)c(OC)c(OC)c2)CC1 | i
CN(C)c1ccc(NC(=O)CCC2CCCCC2)cc1 | 67%*
Cc1nc(NCCc2ccccc2Cl)c2c(C)c(C)sc2n1 | i
Cc1ccc(NC(=O)c2cc3cc(Br)ccc3oc2=O)cc1C | i
CC1CCN(Cc2cc([N+](=O)[O-])c(O)c3ncccc23)CC1 | i
O=C1C2[C@H](C(=O)N1c1cccc(Cl)c1)C1c3ccccc3C2(C(=O)O)c2ccccc21 (stereo not given in full) | i
CN1C[C@@H](NC(=O)Nc2ccccc2)C[C@H]1c1nc(-c2ccc(F)cc2)no1 | i
CN(C)c1ccc(C(C2=C(O)CC(C)(C)CC2=O)C2C(=O)CC(C)(C)CC2=O)cc1 (stereo not given) | i
SMILES | ST2 inh
Cc1oc2ccc(OCC#N)cc2c1C(=O)OC(C)C | i
O=C(CCC1CCN(C(=O)c2ccsc2)CC1)NCc1cccc(C(F)(F)F)c1 | i
O=C(CN1CCN(Cc2cccc(Cl)c2)C1=O)NCCN1CCOCC1 | i
COc1ccc2cc3cc(C(=O)Nc4ccc(F)cc4F)oc3nc2c1 | i
NC(=O)c1ccc(NC(=O)CSc2ccccc2)cc1 | i
O=[N+]([O-])c1ccc(N2CCOCC2)cc1NCCCO | i
CCN1C(=O)CC(c2ccccc2)Sc2ccccc21 (stereo not given) | i
Cc1cc2c(c(=O)[nH]1)C(=O)O/C2=C\c1cccs1 | i
C=CCN1C(=Nc2cccnc2)SCC1(O)c1ccc(OC)cc1 (stereo not given) | 61%*
CC1CC(=O)C2=C(C1)OC(N)=C(C#N)C2c1cccs1 (stereo not given) | i
COC(=O)[C@@H]1Cc2ncn(Cc3ccc(OC)cc3)c2CN1Cc1ccc(OC)cc1 | 89%*
Fc1ccccc1OCCCn1ccnc1 | i
CCOc1ccc(/C=C2\SC(N3CC(C)OC(C)C3)=NC2=O)cc1OC (stereo not given) | i
Cc1nc2ccccc2nc1-c1ccc([N+](=O)[O-])cc1 | i
O=C(NCCN1CCCCCC1)c1ccc(CS(=O)(=O)c2c(Cl)cccc2Cl)o1 | i
Cc1c(Cl)c(C)c([N+](=O)[O-])c(O)c1C=Nc1ccc(C(=O)O)cc1 | i
Cc1ccc(C2=N/C(=C\c3ccc(N(C)C)cc3)C(=O)O2)cc1[N+](=O)[O-] | 30%*
Cn1cc(C(=O)N2CCN(c3ccccc3)CC2)c2c3ccccc3n(C)c2c1=O | i
O=C1c2ccccc2C(=O)C1c1nc2ccccc2[nH]1 | i
COc1cc(CC(=O)O)c([N+](=O)[O-])cc1OC | i
O=[N+]([O-])c1cc(Cl)ccc1NCCNCCO | i
O=C(c1nc(N2CCCC2)nc2c1CCCC2)N1CCN(Cc2ccc3c(c2)OCO3)CC1 | 32%*
CCOC(=O)c1nn(CCc2scnc2C)c2c1CN(C(=O)c1scc3c1CCCC3)CC2 | i
N#Cc1ccccc1Cn1cc(C=C2C(=O)NC(=O)NC2=O)c2ccccc21 | i
O=C(NCC(c1ccccc1)c1ccccc1)c1cn(CC2CCCO2)nn1 (stereo not given) | i
CC(=O)Oc1ccc2c(=O)c(-c3csc(-c4ccccc4)n3)coc2c1 | i
CCCCS(=N)(=O)CCC(N)C(=O)O (stereo not given) | i
O=C(NCC1CCCO1)c1ccccc1Sc1ccc([N+](=O)[O-])cc1 (stereo not given) | i
COc1ccc(NC2CCCN(C(=O)/C=C/c3cccc(Cl)c3)C2)cc1OC (stereo not given) | i
